CYP2C9 inhib – blocks human cytochrome P450 2C9. 20% of 96,000 active. AID 777. CYP2C9 Supersomes, luciferin-H conversion, luminescence. inhibition, % at 5 µM;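 active = blocking of liver enzyme CYP2C9 beyond about 50% at 5 µM, limit read from the data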
CYP2C19 inhib – inhibitors of human CYP2C19; CYP2C19 Supersomes, luciferin-H EGE luminescence, 30 min; inhibition, % at 5 µM; 21% of 96,000 active;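 active = CYP2C19 inhibition above a set limit at 5 µM in the primary screen, cut at about 50% in these data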;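 also: plate controls were negative control wells for no effect and 2.5 mM tranylcypromine positive control for full effect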
Cav32 inh – human Cav3.2 channel inhibition, primary screen; 4% of 100,000 active; AID 449739; B-score at 10 µM; Cav3.2-expressing cells, Fluo-4 calcium fluorescence FDSS; stronger effect = lower value; O95180;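 active = single-dose well whose peak fluorescence ratio is a statistical outlier from its plate by either plate-standardised score or position-corrected B-score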
CYP2C19 activ – increases human CYP2C19 enzyme activity; recombinant CYP2C19, luciferin-H EGE luminescence; stronger effect = higher value; 0 = fully inhibited enzyme, 1 = untreated enzyme; activation factor at 5 µM; 96,000 tested, under 10 active; AID 1025;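 active = activation factor of at least 2 at 5 µM in the primary screen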;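 also: 0 = wells with 2.5 mM tranylcypromine and 1 = vehicle-only wells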
CYP2C9 activ – increases human cytochrome P450 2C9 activity | recombinant CYP2C9, luciferin-H conversion, luminescence; stronger effect = higher value; factor 1 = untreated enzyme, 0 = blocked | P11712 | 1.4% of 96,000 active | AID 1024 | activation factor at 5 µM;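 active = activation factor of 2 or more for CYP2C9 at a 5 µM dose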;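 also: 0 = sulfaphenazole-blocked wells and 1 = vehicle-only wells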
The depositor's hits bear a star; . = no result shown. A selection: hits, their analogues and other compounds. The true share with any hit is near 27%.

SMILES	CYP2C9 inhib	CYP2C19 inhib	Cav32 inh	CYP2C19 activ	CYP2C9 activ
COc1ccc(N(CC(=O)Nc2cc(C)ccc2C)S(=O)(=O)c2c(C)nn(C)c2C)cc1	29	55*	.	0.4	0.7
Cc1cccc(-n2c(N)cc(=O)nc2SCC(=O)Nc2nnc(C)s2)c1	1	-39	-0.24	1.4	1
CSc1nnc([C@H](C)NC(=O)OC(C)(C)C)o1	7	19	-0.89	0.8	0.9
C/C(Cl)=C\CNC(C)c1ccccc1 (configuration not stated)	6	55*	-0.11	0.5	0.9
CSCCC1C(C#N)=C(N)Oc2n[nH]c(-c3cccs3)c21 (configuration not stated)	55*	37	0.74	0.6	0.4
COCCCN1C(=O)c2[nH]nc(-c3cc(C)cc(C)c3O)c2C1c1ccc(O)c(OC)c1 (configuration not stated)	63*	87*	.	0.1	0.4
Cc1ccc(N2CCN(c3ccc(C)cc3)C2c2cccnc2)cc1	34	76*	-0.021	0.2	0.7
O=C(c1ccc(F)cc1)N1CCC(O)(c2cccnc2)CC1	22	69*	0.94	0.3	0.8
CCCCc1nn(-c2cc(Cl)ccc2OC)c2c1C(=O)CCC2	92*	97*	-2.4	0	0.1
Cc1ccc(-c2nnc(SCC(=O)N3CCOCC3)nc2-c2ccc(C)cc2)cc1	33	14	-0.1	0.9	0.7
Cn1c(SCC(=O)Nc2cccc(Br)c2)nnc1-c1cc2ccccc2o1	41	34	-0.8	0.7	0.6
CCCCCCn1c(CN2CCCCC2CC)nc2c1c(=O)n(C)c(=O)n2C (configuration not stated)	18	6	-3.8	0.9	0.8
Cc1nn(CC(O)CN2c3ccccc3Sc3ccccc32)c(C)c1Br (configuration not stated)	93*	89*	-1.4	0.1	0.1
O=C(NCc1ccccc1)c1c(O)c2cccc3c2n(c1=O)CCC3	8	27	-2.3	0.7	0.9
COC(=O)c1ccc(OCC(O)CN2C(=O)NC(C)(C)C2=O)cc1 (configuration not stated)	14	38	0.052	0.6	0.9
CCN(CC)S(=O)(=O)c1csc(C(=O)OCC(=O)c2ccccc2)c1	.	.	-0.35	.	.
CCOC(=O)CSc1nc(-c2ccc(OC)cc2)ns1	-4	13	-0.0088	0.9	1
CN(C)S(=O)(=O)c1ccc(C(=O)OCC(=O)Nc2ccccc2OC(F)F)cc1	58*	8	-1.3	0.9	0.4
Cc1ccc(-c2nc(CSCC(=O)N3CCOCC3)c(C)o2)cc1	20	20	0.23	0.8	0.8
CCOC(=O)c1ccc2c(c1)nc(SCc1cn3ccsc3n1)n2CC	52*	28	0.034	0.7	0.5
COC(=O)c1[nH]c2cccc(Cl)c2c1NC(=O)CN(C)C1CCCCC1	63*	48	-2.3	0.5	0.4
O=C(c1ccc(F)cc1)N1CCCCC(Sc2nnnn2-c2ccccc2)C1=O (configuration not stated)	74*	73*	-2.2	0.3	0.3
COc1ccc(C)cc1NC(=O)CN(c1ccccc1F)S(C)(=O)=O	52*	36	.	0.6	0.5
CCCCNS(=O)(=O)C1CCS(=O)(=O)C1 (configuration not stated)	7	-6	-0.13	1.1	0.9
Cc1cccc(C)c1NC(=O)CSc1nnc(-c2ccncc2)n1Cc1ccco1	67*	73*	1.2	0.3	0.3
SMILES	CYP2C9 inhib	CYP2C19 inhib	Cav32 inh	CYP2C19 activ	CYP2C9 activ
Cc1csc(SCC(=O)c2c(N)n(CC(C)C)c(=O)n(C)c2=O)n1	2	14	-0.15	0.9	1
C=CCn1c(SCC(=O)NCc2ccco2)nc2sc3c(c2c1=O)CCC3	27	-2	-0.28	1	0.7
O=C(CCCn1c(SCC(=O)c2ccc(O)c(O)c2)nc2ccccc2c1=O)NCC1CCCO1 (configuration not stated)	96*	55*	1.7	0.5	0
CCN1CCN(C(=O)Nc2cccc3ccccc23)CC1	-8	5	1.3	1	1.1
Cc1ccc2[nH]c(=O)c(CN(CCO)Cc3nnnn3CCc3ccccc3)cc2c1	50	71*	0.48	0.3	0.5
O=C(NCc1ccc(F)cc1)c1noc2c1CCCC2	15	18	0.43	0.8	0.9
COc1ccc(CN(C(=O)CSc2nnc(-c3ccc(F)cc3)o2)c2ccc(F)cc2)cc1	68*	54*	-6.5*	0.5	0.3
COC(=O)N1CCN(c2ccc(Cl)c(Cl)c2)CC1	28	66*	-1.1	0.3	0.7
CCCOc1cccc(C(=O)N(Cc2ccco2)C2CCS(=O)(=O)C2)c1 (configuration not stated)	.	.	0.98	.	.
Cc1ccc(S(=O)(=O)c2nc(C)c3c(n2)CCC3)cc1	-117	36	-0.67	0.6	2.2*
CC(C)(C)OC(=O)N1CCC[C@H]1c1nnc(SCc2ccccc2Cl)o1	37	33	.	0.7	0.6
CCCOc1ccccc1C(=O)N(Cc1ccco1)C1CCS(=O)(=O)C1 (configuration not stated)	0	-3	0.1	1	1
O=C(Nc1ccc2oc(-c3ccncc3)nc2c1)c1ccccc1F	68*	41	0.75	0.6	0.3
COC(C/C=C/[C@H](O)[C@H](C)OCc1ccccc1)OC	.	.	0.64	.	.
Nc1ccc(S(=O)(=O)Nc2ccccn2)cc1	.	.	0.065	.	.
CCSc1n[nH]c(=O)[nH]c1=O	2	-1	0.51	1	1
CCOc1nc2ccccc2nc1NS(=O)(=O)c1ccccc1	39	-9	-0.036	1.1	0.6
COc1ccc(CCn2c(N)c(C(=O)NCc3ccco3)c3nc4ccccc4nc32)cc1OC	56*	77*	0.093	0.2	0.4
O=C(N/N=C\c1ccc(Cl)cc1Cl)c1sccc1-n1cccc1	51*	33	-0.02	0.7	0.5
COc1ccc(/C=N/OCc2nc3c4c(ncn3n2)Oc2ccc3ccccc3c2C4c2ccccc2)cc1 (configuration not stated)	15	69*	-3.3	0.3	0.8
O=C(CCSCc1ccccc1F)N1CCN(c2ccccn2)CC1	77*	50*	-0.48	0.5	0.2
CCC(C)NC(=O)Nc1ccc2c(c1)N(C)C(=O)c1ccccc1S2 (configuration not stated)	97*	70*	-1.4	0.3	0
CC(C)(C)c1cc(C(c2cccnc2)N2CCN(CCO)CC2)cc(C(C)(C)C)c1O (configuration not stated)	96*	80*	0.98	0.2	0
O=C(Nc1cccc(S(=O)(=O)N2CCOCC2)c1)c1ccco1	-8	75*	-0.16	0.3	1.1
COc1cc(C2C(C#N)=C(N)N(Nc3ccccc3)C3=C2C(=O)CC(C)(C)C3)ccc1OCc1cccc(F)c1 (configuration not stated)	96*	68*	0.055	0.3	0
O=C(c1cc2c(s1)-c1ccccc1OC2)N1CCCC1	3	40	-2.1	0.6	1
CCC(C)NC(=O)CSc1nc2c(sc(=S)n2Cc2ccco2)c(=O)n1-c1ccccc1 (configuration not stated)	7	-1	-1.7	1	0.9

Screening results deposited in PubChem BioAssay by several laboratories.
